About 370 (0.13%) of roughly 290,000 compounds were called active.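 How the source made its calls: active means spots per cell inhibited over 60%, with over 100 cells counted and total cytoplasm intensity under 500,000; inconclusive means wells with under 100 cells, flagged as likely toxic; inactive means the rest.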 The full list was thinned out, with actives kept by preference. Measured potencies and affinities stand elsewhere.

G-protein coupled receptor 55 (Homo sapiens), sequence (Q9Y2T6 whole entry, looked up): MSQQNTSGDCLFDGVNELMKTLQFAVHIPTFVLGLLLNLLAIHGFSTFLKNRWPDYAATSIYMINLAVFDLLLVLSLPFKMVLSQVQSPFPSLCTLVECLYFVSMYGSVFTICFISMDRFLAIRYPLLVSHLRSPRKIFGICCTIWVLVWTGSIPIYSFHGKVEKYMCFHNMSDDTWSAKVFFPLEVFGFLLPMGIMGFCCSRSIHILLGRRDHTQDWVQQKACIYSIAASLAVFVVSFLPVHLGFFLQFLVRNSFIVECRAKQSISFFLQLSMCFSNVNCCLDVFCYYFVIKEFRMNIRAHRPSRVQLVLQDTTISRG

The assay has as its target G-protein coupled receptor 55 (Homo sapiens) (UniProt Q9Y2T6). Description: GPR55 antagonists blocking LPI-driven arrestin recruitment, primary screen, imaging, U2OS, beta-arrestin-GFP, LPI agonist (AID 2013).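 Further: U2OS cells stably carrying GPR55 and arrestin-GFP stimulated by 5 µM LPI near EC80; imaged beta-arrestin-GFP aggregate spots per cell after agonist stimulation; plate controls were LPI-stimulated DMSO wells for no effect and DMSO wells without LPI for full effect.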 Particulars: U2OS GPR55 beta-arrestin-GFP translocation imaging, LPI antagonism; at 10 µM; stronger effect = higher value. In general terms: Activated receptors often draw arrestin, which recruitment assays turn into a signal.
As usually defined, the inhibition is the drop in the measured response relative to a control, in per cent. As to `CCCN1C(=O)/C(=C/c2c(NCCCOCC)nc3c(C)cccn3c2=O)SC1=S`, the inhibition was 8% (inactive).

As to `c1cc2c3c(cccc3c1)C(N1CCCCC1)=N2`, the inhibition is 3.4% (inactive).

As to `COC(=O)C1=C(C)N(Cc2ccccc2)C(=S)N[C@H]1c1cccc(F)c1`, the inhibition was 18.7% (inactive).

For `CC(C)(NC(=O)N1CCCC1)c1cccc(C(C)(C)NC(=O)N2CCCC2)c1`, the inhibition was 0.9% (inactive).

Take `Cc1cc(C)c(C)c(OCCN2CC(C)OC(C)C2)c1` (stereo not drawn): the inhibition is -23.1% (inactive).

On to `COc1ccc(NC(=O)/C(Cl)=C(/Cl)S(=O)(=O)Cc2ccccc2)cn1`, for which the inhibition is 93.7% (active).

For the molecule `CCOc1ccc(NC(=O)c2c[nH]n3c(=O)cc(C4CCN(C(=O)OC(C)(C)C)CC4)nc23)cc1`, the inhibition was 16.4% (inactive).

In the case of `C#CCOc1c(Br)cc(/C=N/O)cc1OCC`, the inhibition is -2.8% (inactive).

Take `C#CCOCCOCCOCCNc1nc(N2CCN(C(=O)[C@H](Cc3cc4ccccc4[nH]3)n3cc([C@@H](N)C(C)CC)nn3)CC2)nc(N2CCN(C(=O)[C@H](CCCCN)n3cc([C@@H](N)CC(C)C)nn3)CC2)n1` (stereo partly drawn): the inhibition is 22.1% (inactive).

Regarding `COc1ccc(C(C(=O)NCCC(C)C)N(CCCO)C(=O)c2snc(C(N)=O)c2N)cc1OC` (stereo not drawn), the inhibition was 5% (inactive).

Consider `Cc1ccc(-c2n[nH]c(=S)c3ccccc23)cc1`, for which the inhibition was 10.4% (inactive).

In the case of `COc1ccc2nc(NC(=O)CN(c3ccc(C)cc3)S(=O)(=O)c3c(C)nn(C)c3C)sc2c1`, the inhibition is 22.1% (inactive).

Turning to `CC(C)(C)SCCNC(=O)/C=C/c1ccccc1`, the inhibition is 2.8% (inactive).

In the case of `CCCNC(=O)c1ccc(C2SCC(=O)N2Cc2ccccc2)cc1` (stereo not drawn), the inhibition is 0% (inactive).

As for `COc1ccc(C(=O)NC(=S)Nc2ccccc2N2CCOCC2)cc1Br`, the inhibition is 0.4% (inactive).

Take `O=S(=O)(c1ccc(F)cc1)N1CCc2ccccc21`: the inhibition is 9.6% (inactive).

As to `COc1cc(CNCCO)cc(Cl)c1OCc1ccc(Cl)cc1Cl`, the inhibition is 83.3% (active).

For `Cc1cc(C2(c3ccc(O)c(C)c3)C(=O)Nc3ccccc32)ccc1O`, the inhibition was 5% (inactive).

For the molecule `CC(=O)Nc1ccc(S(=O)(=O)NNC(=O)C2CCCCC2)cc1`, the inhibition is 0.1% (inactive).

`CCOC(=O)c1cn(CC2CC2)c2cc(F)c(F)cc2c1=O`: the inhibition is -1.8% (inactive).

As to `O=C(c1ccco1)N1N=C(c2cccs2)CC1c1ccccc1O` (stereo not drawn), the inhibition was 39.4% (inactive).

As to `O=C(c1cccnc1)N1CCN(C(=O)c2cccc(Cl)c2)CC1`, the inhibition was -12.2% (inactive).

On to `CC(C)(C)c1ccc(-c2c(C(=O)O)c(C(=O)O)c3n2CSC3)cc1`, for which the inhibition is -9.4% (inactive).

For `Cc1ccc(CNC(=O)C(NS(=O)(=O)c2ccc3nc(C)sc3c2)C(C)C)cc1` (stereo not drawn), the inhibition was 3.8% (inactive).

Consider `O=C(CO/N=C1\CCCc2nonc21)Nc1ccccc1Cl`, for which the inhibition is 0.5% (inactive).

Take `Cc1cccn2c(=O)c(/C=C(\C#N)S(=O)(=O)c3ccccc3)c(N3CCN(Cc4ccccc4)CC3)nc12`: the inhibition is 22.8% (inactive).

Consider `O=C(COC(=O)c1cc(S(=O)(=O)N2CCc3ccccc3C2)ccc1Cl)NCc1ccco1`, for which the inhibition is 7.3% (inactive).

With `COc1ccc(N2CCN(C(=O)NCc3ccc(C)cc3)CC2)cc1`, the inhibition was 1% (inactive).

As for `CC(C)NC(=O)C(=O)c1cn(C)c2ccccc12`, the inhibition is -10.8% (inactive).

As to `N#C/C(=C\C=C\c1ccccc1[N+](=O)[O-])C(=O)NCc1ccccc1`, the inhibition is 11.1% (inactive).

In the case of `CCOc1ccc(C2(C)CC(=O)N(C)C2=O)cc1` (stereo not drawn), the inhibition was 5.8% (inactive).

Take `O=C(O)c1cccc(S(=O)(=O)Nc2ccc(OCc3ccccc3)cc2)c1`: the inhibition is 1.6% (inactive).

For the molecule `Nc1c(S(=O)(=O)O)cc(NC(=O)c2ccccc2)c2c1C(=O)c1ccccc1C2=O`, the inhibition was 0.8% (inactive).

As for `Cc1nc(-c2ccc([N+](=O)[O-])cc2)sc1C(=O)O`, the inhibition was 6.9% (inactive).

With `Cc1cc2c(cc1S(=O)(=O)Nc1ccc(F)cc1)n(C)c(=O)c(=O)n2C`, the inhibition is 9.6% (inactive).

In the case of `CC(C)C(=O)Nc1ccc2c(c1)nc(CCN1CCCCC1)n2C`, the inhibition was -5.6% (inactive).

As to `Cc1ccc(S(=O)(=O)N(CCCO)CC(O)CON=C2c3ccccc3-c3ccccc32)cc1` (stereo not drawn), the inhibition is 4% (inactive).

On to `CN1/C(=C\C(=O)CSc2cccc[n+]2[O-])C(C)(C)c2ccccc21`, for which the inhibition was 0.8% (inactive).

Regarding `COc1ccc(C2c3ccc4ccccc4c3Oc3ncn(Cc4ccco4)c(=N)c32)cc1OC` (stereo not drawn), the inhibition was 96.1% (inactive).

For `CC1=CC(C)(C)N2C(=O)C3(NCCc4c3[nH]c3ccccc43)c3cccc1c32` (stereo not drawn), the inhibition was 18.2% (inactive).

For the molecule `O=C(Nc1ccc(F)cc1)NC1(C(=O)NCc2ccco2)CCCCC1`, the inhibition is 5.6% (inactive).

`O=S(=O)(c1ccccc1F)N1CCC(c2nc3ccccc3[nH]2)CC1`: the inhibition was -18.2% (inactive).

For the molecule `Cc1ccsc1C(=O)N(c1nc2ccccc2s1)c1c(C)cccc1C`, the inhibition is 9.7% (inactive).

For the molecule `COc1ccccc1CN1CC(C(=O)N(C)CCOc2ccccc2)CCC1=O` (stereo not drawn), the inhibition is 4.1% (inactive).

As to `O=C(CC(=O)NCc1ccc(Cl)cc1)NCc1ccc(Cl)cc1`, the inhibition was 1.9% (inactive).

Turning to `Cn1c(=O)n(C/C=C/c2ccccc2)c(=O)c2c1nc1n2CCCN1Cc1ccccc1`, the inhibition is 12.5% (inactive).

As to `Cc1ccc(N2C(=O)CSC23C(=O)Nc2ccccc23)cc1` (stereo not drawn), the inhibition was 17.5% (inactive).

Turning to `CN(C)S(=O)(=O)N1CCN(C(=O)c2cccc(Br)c2)CC1`, the inhibition was 1.7% (inactive).

With `C/C(CC(=O)N1CCN(C=O)CC1)=N\NC(=O)c1cc2ccccc2cc1O`, the inhibition was 5.8% (inactive).

For `CC(C)=NNc1nc2c(c(=O)[nH]c(=O)n2C)n1CCc1ccccc1`, the inhibition was -4.6% (inactive).

`O=C(O)c1cc(NS(=O)(=O)c2ccc(NCc3ccccc3)c([N+](=O)[O-])c2)cc(C(=O)O)c1`: the inhibition is 58.9% (inactive).

Turning to `Cc1c(C(=O)NCc2ccc3c(c2)OCO3)sc2nc(-c3ccc(F)cc3)cn12`, the inhibition was 11.5% (inactive).

In the case of `COC(=O)c1sc(NC(=O)c2c(F)cccc2F)c(C#N)c1C`, the inhibition was -4.7% (inactive).

Consider `CCn1c(=N)c(C(=O)OC)cc2c(=O)n3ccccc3nc21`, for which the inhibition was -3.4% (inactive).

As for `O=C(c1ccccc1[N+](=O)[O-])N1CCN(Cc2ccc3c(c2)OCO3)CC1`, the inhibition was 0.2% (inactive).

On to `Cc1ccc2c(c1)C1(C(=O)N2C)N2CC3(C)CN1CC(C)(C2)C3=O` (stereo not drawn), for which the inhibition was -15.5% (inactive).

For `O=C(NCC1CC1)Nc1ccc(Cl)cc1`, the inhibition is 10.7% (inactive).

Turning to `O=C(O)c1ccccc1NCc1ccsc1`, the inhibition was -6.3% (inactive).

As for `CCCCC1(CC(=O)OCC)C(=O)N(c2ccccc2)N(c2ccccc2)C1=O`, the inhibition is 17.5% (inactive).

In the case of `COc1ccccc1C(c1nnnn1Cc1ccco1)N1CCN(c2cccc(C)c2C)CC1` (stereo not drawn), the inhibition is 15.4% (inactive).

On to `c1ccc(CNc2nc(NCc3ccccc3)c3ccccc3n2)cc1`, for which the inhibition was 72% (active).

Regarding `CCC1(C)CC(=O)N(c2ccc(F)c(Cl)c2)C(=O)C1`, the inhibition was 0.3% (inactive).

With `COc1cc(/C=N/NC(=O)c2cccc3ccccc23)cc(OC)c1O`, the inhibition was 16.9% (inactive).

For the origin of these results see PubChem BioAssay AID2013 (Sanford-Burnham Center for Chemical Genomics, 2009).
